In PubChem BioAssay (NCI):
About 79,000 compounds went through this panel and 15% of them were active in at least one assay; those are over-represented in the sample as a whole. Calls of active or inactive are those of the source. No stated cut-off is given here; in the data, active means growth inhibition above about 70%; inactive means the rest.

Assay: NCI Yeast Anticancer Drug Screen. Data for the cln2 rad14 strain (AID 165);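 further: 0% = growth equal to vehicle treated cultures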
Conditions: S. cerevisiae cln2 rad14 strain, at 50.0 µM, stronger effect = higher value
Procedure, shortened: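 Test compounds were added to cln2 rad14 yeast cultures; inhibition of growth was then determined by comparison with vehicle treatment.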

SMILES	growth inhibition
O=C1CSC(c2cccc(O)c2)N1c1nncs1 (configuration not stated)	12.7% (inactive)
CCCCCCCCCC1CC(=O)OC23CCCC(=O)C12O3 (configuration not stated)	15.8% (inactive)
CC(C)NCC(O)COc1c2ccccc2nc2ccccc12 (configuration not stated)	-1.65% (inactive)
CCCOc1ccc(C(=O)C(C(c2ccccc2)N2CCOCC2)N2CCOCC2)cc1 (configuration not stated)	36.7% (inactive)
O=S(=O)(OI(O)CC(F)(F)F)C(F)(F)F	5.9% (inactive)
Nc1ncnc2c1ncn2C1CCC(CP(=O)(O)O)C1 (configuration not stated)	-29.4% (inactive)
O=C(CC(C(=O)c1cccs1)c1cccs1)c1ccsc1 (configuration not stated)	11.1% (inactive)
O=C(C[n+]1ccccc1CCCO)c1ccc(F)cc1	28.3% (inactive)
CCOC(=O)NCC(C)(C)N(C(=O)OCC)c1ccccc1	-9.95% (inactive)
O=C(/C=C/c1cccc2ccccc12)c1ccccc1Cl	16.9% (inactive)
O=C1NC(=O)C(Cc2ccco2)N1 (configuration not stated)	-20.6% (inactive)
N=C1N=Nc2nc(C(C(=O)c3cccc(O)c3)c3nc4n(c3O)C(=N)N=N4)c(O)n21 (configuration not stated)	10.4% (inactive)
CCOC(=O)\C(C#N)=C/C=C(C)/C(C)=C/Nc1ccc([N+](=O)[O-])cc1[N+](=O)[O-]	-5.2% (inactive)
C[C@]1(CO)CCC[C@@]2(C)C1CC[C@H]1CC3C[C@]12CC[C@]3(C)O (some centres not stated)	28.4% (inactive)
CC(=O)Nc1c(Cl)cccc1[N+](=O)[O-]	-26.4% (inactive)
CCOC(=O)C1C/C(C)=C(/C)SCCCS1 (configuration not stated)	21.1% (inactive)
NC(=O)c1cc(Cl)ccc1O	3.1% (inactive)
